Reference: PubChem BioAssay AID1159580 (chemical genetic matrix, 2015)
Several values for one entry are separate records, joined by “and”; a condition that tells them apart may be missing. Equal values may be shown once. Hit rate of the full screen: of about 5,500 compounds, about 2,000 (36%) were called active. Not shown: some 18% with an inconclusive outcome. Cut-off read from the data, not from the text of the source: active = normalized growth mostly below about 0.91 (no sharp cut-off); inconclusive = no clear call, values can overlap the other calls; inactive = mostly above about 0.92. The list shows a part of the results.

Assay: chemical genetic growth profiling, strain panel (AID 1159580);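 note: tested at 20 µM; growth read once vehicle control cultures reached saturation at 30 °C; 1 = growth at the plate median or of vehicle wells; lower values mean less growth of the strain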
Conditions: S. cerevisiae deletion strains, growth OD

Measured: normalized growth

C[C@@H]1O[C@@H](O[C@H]2C[C@@H](O)[C@]3(CO)C4C(CC[C@]3(O)C2)[C@@]2(O)CC[C@H](C3=CC(=O)OC3)[C@@]2(C)C[C@H]4O)[C@H](O)[C@H](O)[C@H]1O (some centres not stated)
inactive: locus YAL021C, strain ccr4, stronger effect = lower value 1.01 | locus YAL026C, strain drs2, stronger effect = lower value 1.02 | locus YAL030W, strain snc1, stronger effect = lower value 1.03 | locus YBL061C, strain skt5, stronger effect = lower value 1.02 | locus YBR009C, strain hhf1, stronger effect = lower value 1.04 | locus YBR021W, strain FUR4, stronger effect = lower value 1.05 | locus YBR023C, strain chs3, stronger effect = lower value 1.03 | locus YBR171W, strain sec66, stronger effect = lower value 1.04 | locus YBR229C, strain ROT2, stronger effect = lower value 1.02 | locus YBR231C, strain swc5, stronger effect = lower value 1.01 | locus YBR279W, strain paf1, stronger effect = lower value 1.02 | locus YCL011C, strain gbp2, stronger effect = lower value 1.02 | locus YCL016C, strain dcc1, stronger effect = lower value 1.04 | locus YCL029C, strain bik1, stronger effect = lower value 0.99 | locus YCL061C, strain MRC1, stronger effect = lower value 1.01 | locus YCL069W, strain vba3, stronger effect = lower value 1.03 | locus YCR088W, strain abp1, stronger effect = lower value 1.02 | locus YDL005C, strain med2, stronger effect = lower value 1.02 | locus YDL035C, strain GPR1, stronger effect = lower value 1.05 | locus YDL040C, strain nat1, stronger effect = lower value 1.02 | locus YDL074C, strain BRE1, stronger effect = lower value 1.04 | locus YDL101C, strain DUN1, stronger effect = lower value 1.02 | locus YDL185W, strain tfp1, stronger effect = lower value 1 | locus YDL192W, strain arf1, stronger effect = lower value 0.994 | locus YDR001C, strain nth1, stronger effect = lower value 1.02 | locus YDR069C, strain doa4, stronger effect = lower value 0.997 | locus YDR101C, strain arx1, stronger effect = lower value 0.994 | locus YDR137W, strain rgp1, stronger effect = lower value 1.02 | locus YDR159W, strain sac3, stronger effect = lower value 1 | locus YDR162C, strain NBP2, stronger effect = lower value 1.03 | locus YDR195W, strain ref2 1.01 | locus YDR297W, strain sur2, stronger effect = lower value 1.02 | locus YDR318W, strain mcm21, stronger effect = lower value 0.998 | locus YDR334W, strain swr1, stronger effect = lower value 1.03 | locus YDR335W, strain msn5, stronger effect = lower value 1.03 | locus YDR388W, stronger effect = lower value 0.992 | locus YDR392W, strain spt3, stronger effect = lower value 0.981 | locus YDR502C, strain sam2, stronger effect = lower value 0.989 | locus YEL003W, strain gim4, stronger effect = lower value 1.03 | locus YEL037C, strain rad23, stronger effect = lower value 1.03 | locus YEL061C, strain CIN8 (second series), stronger effect = lower value 1.03 | locus YEL061C, strain CIN8, stronger effect = lower value 1.02 | locus YER015W, strain faa2, stronger effect = lower value 1.02 | locus YER016W, strain bim1, stronger effect = lower value 1.01 | locus YER110C, stronger effect = lower value 0.985 | locus YER111C, strain swi4, stronger effect = lower value 1.02 | locus YER155C, strain BEM2 (second series), stronger effect = lower value 1.01 | locus YER155C, strain BEM2, stronger effect = lower value 1.01 | locus YER167W, strain BCK2, stronger effect = lower value 1.03 | locus YFR010W, strain ubp6, stronger effect = lower value 1.03 | locus YGL078C, strain dbp3, stronger effect = lower value 0.992 | locus YGL086W, strain mad1, stronger effect = lower value 0.996 | locus YGL167C, strain pmr1, stronger effect = lower value 1.03 | locus YGL173C, strain kem1, stronger effect = lower value 1.02 | locus YGL227W, strain vid30, stronger effect = lower value 1.03 | locus YGL240W, strain doc1, stronger effect = lower value 0.997 | locus YGL248W, strain PDE1, stronger effect = lower value 1.02 | locus YGL253W, strain hxk2, stronger effect = lower value 1.01 | locus YGR135W, strain pre9, stronger effect = lower value 1.01 | locus YGR252W, strain gcn5, stronger effect = lower value 0.98 | locus YHR013C, strain ard1, stronger effect = lower value 1.04 | locus YHR027C, strain rpn1, stronger effect = lower value 1.02 | locus YHR030C, strain SLT2, stronger effect = lower value 1.02 | locus YHR079C, strain IRE1 (second series), stronger effect = lower value 0.987 | locus YHR079C, strain IRE1, stronger effect = lower value 1.02 | locus YHR094C, strain hxt1, stronger effect = lower value 0.983 | locus YHR129C, strain ARP1, stronger effect = lower value 1.02 | locus YHR142W, strain chs7, stronger effect = lower value 1.04 | locus YHR200W, strain rpn10, stronger effect = lower value 0.999 | locus YIL066C, strain RNR3, stronger effect = lower value 1.05 | locus YIL073C, strain SPO22, stronger effect = lower value 0.981 | locus YIL125W, strain kgd1, stronger effect = lower value 0.994 | locus YIR030C, strain dcg1, stronger effect = lower value 0.991 | locus YJL092W, strain hpr5, stronger effect = lower value 1.02 | locus YJL095W, strain BCK1 (second series), stronger effect = lower value 1.05 | locus YJL095W, strain BCK1, stronger effect = lower value 1.03 and 1.01 | locus YJL115W, strain asf1, stronger effect = lower value 1.03 | locus YJL129C, strain trk1, stronger effect = lower value 1.04 | locus YJL134W, strain LCB3, stronger effect = lower value 1.01 | locus YJL154C, strain vps35, stronger effect = lower value 1.02 | locus YJL164C, strain tpk1, stronger effect = lower value 1.02 | locus YJL166W, strain qcr8, stronger effect = lower value 1.01 | locus YJL168C, strain set2, stronger effect = lower value 0.987 | locus YJL187C, strain SWE1 (second series), stronger effect = lower value 1.03 | locus YJL187C, strain SWE1, stronger effect = lower value 1.02 | locus YJR043C, strain POL32, stronger effect = lower value 1.05 | locus YJR066W, strain TOR1, stronger effect = lower value 0.989
